TDP1 block = qHTS Assay for Inhibitors of Tyrosyl-DNA Phosphodiesterase (TDP1). Tyrosyl-DNA phosphodiesterase 1 (Homo sapiens), Q9NUW8. recombinant TDP1, AlphaScreen DNA substrate cleavage. Potency, µM (highest dose often 130 µM), without a hit: at the highest dose activity change, negative = inhibition, hits mostly inhibitors. 0.28% of 350,000 active; note: % is set by controls: 0 for no effect and ±100 for the full control effect; nearly all actives have a fitted effect of over 40% in size
Target sequence (Q9NUW8 whole entry, looked up): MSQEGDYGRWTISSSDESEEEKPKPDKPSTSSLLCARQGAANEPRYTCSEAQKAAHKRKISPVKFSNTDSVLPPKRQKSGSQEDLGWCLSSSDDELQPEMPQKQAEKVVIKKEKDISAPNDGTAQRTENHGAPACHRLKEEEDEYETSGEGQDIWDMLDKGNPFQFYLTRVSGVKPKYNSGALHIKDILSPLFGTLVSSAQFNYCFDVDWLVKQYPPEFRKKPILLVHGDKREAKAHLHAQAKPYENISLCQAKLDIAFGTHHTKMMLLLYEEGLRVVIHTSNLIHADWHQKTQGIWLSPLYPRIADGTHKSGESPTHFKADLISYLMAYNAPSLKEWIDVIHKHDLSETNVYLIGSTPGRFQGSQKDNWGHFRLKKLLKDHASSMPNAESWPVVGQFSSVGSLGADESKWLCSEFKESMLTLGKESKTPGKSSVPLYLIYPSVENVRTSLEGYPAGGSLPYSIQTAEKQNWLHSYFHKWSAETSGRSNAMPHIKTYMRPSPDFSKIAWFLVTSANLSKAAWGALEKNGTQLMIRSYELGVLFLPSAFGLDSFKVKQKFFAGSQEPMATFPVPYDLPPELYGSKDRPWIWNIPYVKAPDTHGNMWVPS
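Recombinant human Tdp1 (E. coli-expressed, 1 nM final) preincubated with compounds 15 min at room temperature, then 5'-biotin/3'-phosphotyrosine-FITC DNA substrate (15 nM final) added for 5 min. AlphaScreen beads (10 ug/ml final) added 10 min; cleavage lowers signal.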
ClpP mod = qHTS Assay for Activators of ClpP; ATP-dependent Clp protease proteolytic subunit (Bacillus subtilis (strain 168)), P80244; purified B. subtilis ClpP, FRET peptide cleavage, 20 min; Potency, µM (doses to about 57.5 µM), without a hit: at the highest dose activity change, negative = active; 1.9% of 340,000 active; active = well fitted falling curve with a large enough effect; inconclusive = small, poorly fitted or top-dose-only effect; inactive = no such curve, though single readings can be large or run the other way; note: the source files actives as falling curves though it sought activators and does not explain the sign; nearly all actives have a fitted effect of over 65% in size
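Purified B. subtilis ClpP, 10 microg/mL final in Tris/HCl pH8 with KCl, BSA, glycerol and Tween-20, cleaved an Abz/nitrotyrosine-quenched decapeptide. Fluorescence (ex 320, em 430) was read at 0 and 20 min at room temperature. Delta was normalized to 5.8 microM ADEP and DMSO/no-enzyme controls.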
TDP1 cell noCPT = qHTS for Inhibitors of human tyrosyl-DNA phosphodiesterase 1 (TDP1): qHTS in cells in absence of CPT. DT40 Tdp1-/- hTDP1 cells, no CPT, ATP luminescence, 48 h. Potency, µM (titrated, usually from 46.2 µM), for inactives: at the top dose activity change, negative = growth inhibition, hits mostly inhibitors. 15% of 420,000 active. AID 686978, 2013; note: % is set by controls: 0 for no effect and ±100 for the full control effect; nearly all actives have a fitted effect of over 55% in size
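DT40 Tdp1-/-;hTDP1 cells, no CPT (DMSO vehicle only), 400 cells/well; compounds pin-transferred; ≥48 hr, 37 °C; CellTiter-Glo 30 min RT dark, luminescence read.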
TDP1 cell CPT = qHTS for Inhibitors of human tyrosyl-DNA phosphodiesterase 1 (TDP1): qHTS in cells in presence of CPT; 12% of 420,000 active; chicken DT40 Tdp1-/-;hTDP1 cells + 20 nM CPT, ATP luminescence, 48 h; AID 686979, 2013; Potency, µM (series often up to 46.2 µM), for the others: at the top dose activity change, negative = growth inhibition, usual class: inhibitors; note: % is set by controls: 0 for no effect and ±100 for the full control effect; nearly all actives have a fitted effect of over 55% in size
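Cell growth measured by CellTiter-Glo luminescence after a minimum 48 h, 37 C compound exposure with 20 nM CPT in Tdp1-knockout DT40 cells stably expressing hTDP1, seeded 400/well; qHTS titration format.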
Starred values were filed as active, the others as inactive; [ ] = dose if it differs, or a comment. Compounds with a hit are over-represented: about 17% of the library has one in this group of screens. Unless noted, calls come from the whole dose curve; as a rule, active = well fitted curve in the direction sought with a large enough effect; inconclusive = small, poorly fitted or top-dose-only effect, or another doubt; inactive = no such curve, though single readings can be large; an effect the other way counts as inactive or inconclusive. Potency is the fitted concentration of half-maximal effect.

Screening Cc1ccc(NC(=O)c2ccc(C(C)(C)C)cc2)cc1-n1cnnn1 returned TDP1 block -2.8%, TDP1 cell noCPT 29.1µM* and TDP1 cell CPT inconclusive.
For O=C(NCC(c1ccco1)N1CCCC1)c1ccccc1F (stereo not drawn) the results were TDP1 block 1.0%, ClpP mod -1.1%, TDP1 cell noCPT -2.3% and TDP1 cell CPT -2.6%.
COc1ccc2c(c1OC)C(=O)N1N=C(c3ccc(F)cc3)CC21 (stereo not drawn) was read as TDP1 block 1.8%, ClpP mod -0.5%, TDP1 cell noCPT 16.4µM* and TDP1 cell CPT inconclusive.
Screening CCOc1ccc(CC(=O)Nc2c(C(=O)c3ccccc3)oc3ccc(Cl)cc23)cc1OCC returned TDP1 block -0.6%, ClpP mod -0.5%, TDP1 cell noCPT inconclusive and TDP1 cell CPT 2.3%.
`COc1cc(Nc2c3ccccc3nc3ccccc23)cc(OC)c1OC` gave TDP1 cell noCPT 5.17µM* and TDP1 cell CPT 7.31µM*.
For Cc1cccc(-c2nn3c(=O)cc(CN4CCN(C(=O)/C=C/c5ccccc5)CC4)nc3s2)c1 the results were TDP1 block -2.7%, ClpP mod -3.2%, TDP1 cell noCPT inconclusive and TDP1 cell CPT -2.2%.
For COc1ccc(NC(=O)N2CCN(c3nc(-c4cccc(OC)c4)cs3)CC2)cc1 the results were TDP1 block 4.9%, ClpP mod -0.5%, TDP1 cell noCPT 18.4µM* and TDP1 cell CPT 23.1µM*.
Screening Cc1cc2c(c(=O)n1Cc1ccccn1)C(c1ccc3c(c1)OCO3)C(C#N)=C(N)O2 (stereo not drawn) returned TDP1 block 2.2%, ClpP mod -2.5%, TDP1 cell noCPT inconclusive and TDP1 cell CPT -27.3%.
`COC(=O)[C@]12CCCCC=C1N(Cc1ccc3c(c1)OCO3)C(=O)[C@H](CC(=O)NCC13CC4CC(CC(C4)C1)C3)C2` gave ClpP mod -2.2%, TDP1 cell noCPT 18.4µM* and TDP1 cell CPT inconclusive.
For CCOC(=O)c1c(C)n(-c2ccc(OC)cc2)c2ccc(OC(=O)COc3ccccc3)cc12 the results were TDP1 block 3.1%[12.3 µM], ClpP mod inconclusive, TDP1 cell noCPT 20.6µM* and TDP1 cell CPT inconclusive.
For CCS(=O)(=O)NCCc1csc2nc(-c3ccc(OC)cc3)nn12 the results were TDP1 block 5.2%, ClpP mod -0.4%, TDP1 cell noCPT inconclusive and TDP1 cell CPT inconclusive.
`COc1cc(-c2[nH]ncc2CN2CCSCC2)cc(OC)c1OC` gave TDP1 block 7.1%, TDP1 cell noCPT 14.6µM* and TDP1 cell CPT inconclusive.
Screening CC(C)(C)c1nnc(NC(=O)c2ccc3c(c2)OCO3)s1 returned TDP1 block 4.6%, ClpP mod 0.1%, TDP1 cell noCPT inconclusive and TDP1 cell CPT inconclusive.
For O=C(NC1CCCC1)c1cc2nc(-c3ccccc3)cc(-c3ccccc3)n2n1 the results were ClpP mod -4.7%, TDP1 cell noCPT inconclusive and TDP1 cell CPT inconclusive.
Screening Cc1cc(Nc2ccc(O)cc2)ccc1N returned TDP1 block 7.0%, ClpP mod -2.2%, TDP1 cell noCPT 3.16µM* and TDP1 cell CPT 5.01µM*.
For COCC(=O)N1CCC2(CC1)CCN(c1ccccn1)CC2 the results were TDP1 cell noCPT -14.5% and TDP1 cell CPT 5.1%.
For Cc1ccc(CNC(=O)c2ccc(-c3nc(CS(=O)c4ccccc4)c(C)o3)cc2)cc1 (stereo not drawn) the results were TDP1 block 0.0%, ClpP mod -10.2%, TDP1 cell noCPT 8.2µM* and TDP1 cell CPT 18.4µM*.
For COc1ccc(CN2CCCC(C(=O)Nc3cccc(-n4cnnn4)c3)C2)c(C)c1C (stereo not drawn) the results were TDP1 block 3.5%, ClpP mod 2.5%, TDP1 cell noCPT inconclusive and TDP1 cell CPT inconclusive.
COc1ccc(F)cc1C(=O)C1CCCN(C(=O)c2ccc(C(C)=O)s2)C1 (stereo not drawn) was read as TDP1 block -0.4%, ClpP mod -12.9%, TDP1 cell noCPT -26.0% and TDP1 cell CPT inconclusive.
For Cc1ccc(-c2noc(C(C)NC(=O)c3ccco3)n2)cc1 (stereo not drawn) the results were TDP1 block 7.0%, ClpP mod -1.4%, TDP1 cell noCPT 11.6µM* and TDP1 cell CPT 16.4µM*.
CCOc1ccc(C(=O)n2cc(C(=O)OC)c3ccccc32)cc1 was read as TDP1 block 3.5%, ClpP mod 0.3%, TDP1 cell noCPT 13µM* and TDP1 cell CPT inconclusive.
Screening Cc1cccc(NC(=O)Cn2nnc(C(=O)NCc3cccs3)c2N)c1C returned TDP1 block 4.9%, ClpP mod 4.9%, TDP1 cell noCPT inconclusive and TDP1 cell CPT 0.4%.
For CN(C(=O)c1ccc(NC(=O)Cc2ccc(NC(=O)C3CCN(C(=O)C4CCCCC4)CC3)cc2)cc1)C1CCCC1 the results were ClpP mod 1.6%, TDP1 cell noCPT 20.6µM* and TDP1 cell CPT inconclusive.
For CCOC(=O)C1=C(CSc2nc(C)cc(C)c2C#N)OC(N)=C(C#N)C1c1cccs1 (stereo not drawn) the results were TDP1 block -0.5%, ClpP mod 3.8%, TDP1 cell noCPT -26.5% and TDP1 cell CPT inconclusive.
For O=C(Nc1ccccc1C(=O)O)c1cc(S(=O)(=O)N2CCCCC2)c(Cl)cc1Cl the results were TDP1 block 6.7%, TDP1 cell noCPT 11.6µM* and TDP1 cell CPT 23.1µM*.
CCOC(=O)N1CCN(C2CCCN(C(=O)c3cccc(Cl)c3)C2)CC1 (stereo not drawn) was read as TDP1 block 1.8%, ClpP mod -1.7%, TDP1 cell noCPT -0.6% and TDP1 cell CPT 0.4%.
For CC(C)N(Cc1ccccc1)S(=O)(=O)N(C)C the results were TDP1 block 2.2%, ClpP mod 0.3%, TDP1 cell noCPT -19.2% and TDP1 cell CPT -2.0%.
Screening CC(C)c1nnc(NC(=O)c2sc3ccccc3c2Cl)s1 returned TDP1 block 3.8%, ClpP mod -0.2%, TDP1 cell noCPT -20.4% and TDP1 cell CPT -22.4%.
For CCOC(=O)C1(CCOc2ccccc2)CCN(Cc2ccc(O)c(OCC)c2)CC1 the results were TDP1 cell noCPT inconclusive and TDP1 cell CPT -41.1%.
For CC#CCC1(C(=O)OC)C(=O)NC[C@H]1c1ccccc1 (stereo partly drawn) the results were TDP1 block 3.7%.
Screening CCOC(=O)C1CCCN(C(=O)c2ccc3c(c2)N(C)C(=O)/C(=C/c2ccccc2Cl)S3)C1 (stereo not drawn) returned TDP1 block 4.4%, ClpP mod -7.7%, TDP1 cell noCPT 18.4µM* and TDP1 cell CPT inconclusive.
